Measured values reported in PubChem BioAssay (EPA / NIEHS).
Inconclusive results are not listed. Activity calls are given as the source filed them. Rule for the calls, unless noted: active = hit-call score of the fitted dose curve at least 0.9, where 1 is the maximum; inactive = score below 0.9.

Assays:
[1] = molecular target: Aryl hydrocarbon receptor (Homo sapiens) (UniProt P35869); assay: ATG_Ahr_CIS: Attagene CIS-FACTORIAL HepG2 Assay for human Aryl Hydrocarbon Receptor (Ahr) (AID 2282930); conditions: HepG2 AhR cis-factorial reporter transcription; actives raise or lower the signal
Sequence of Aryl hydrocarbon receptor (Homo sapiens) (P35869 whole entry, looked up): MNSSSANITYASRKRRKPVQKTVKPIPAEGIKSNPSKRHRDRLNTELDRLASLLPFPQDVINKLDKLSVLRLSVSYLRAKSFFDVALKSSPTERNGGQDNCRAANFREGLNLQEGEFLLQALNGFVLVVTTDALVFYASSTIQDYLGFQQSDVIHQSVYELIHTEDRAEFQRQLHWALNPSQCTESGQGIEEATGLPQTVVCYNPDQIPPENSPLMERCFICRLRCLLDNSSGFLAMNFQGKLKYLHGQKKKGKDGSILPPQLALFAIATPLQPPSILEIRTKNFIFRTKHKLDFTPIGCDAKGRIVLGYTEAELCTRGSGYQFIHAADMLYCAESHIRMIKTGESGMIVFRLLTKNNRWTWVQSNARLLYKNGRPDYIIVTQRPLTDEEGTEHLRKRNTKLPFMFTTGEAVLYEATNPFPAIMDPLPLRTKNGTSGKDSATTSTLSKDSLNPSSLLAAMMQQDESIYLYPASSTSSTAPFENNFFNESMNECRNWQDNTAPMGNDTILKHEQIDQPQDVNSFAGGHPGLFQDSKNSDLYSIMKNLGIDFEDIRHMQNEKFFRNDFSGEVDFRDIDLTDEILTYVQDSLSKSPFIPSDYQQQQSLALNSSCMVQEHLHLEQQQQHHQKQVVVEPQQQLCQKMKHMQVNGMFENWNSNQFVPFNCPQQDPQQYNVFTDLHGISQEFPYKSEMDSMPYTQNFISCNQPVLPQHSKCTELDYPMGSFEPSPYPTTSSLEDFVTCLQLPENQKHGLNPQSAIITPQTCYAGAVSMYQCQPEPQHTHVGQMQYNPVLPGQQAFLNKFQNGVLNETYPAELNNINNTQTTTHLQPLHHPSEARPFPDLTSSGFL
How it was run: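 Read-out: reporter mRNA quantified by RT-PCR with fluorescent primer extension and capillary electrophoresis. Human HepG2 liver cells carried transfected cis-promoter reporter units and were exposed to chemical for 24 h; gain or loss fitted relative to DMSO.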

[2] = ATG_BRE_CIS: Attagene CIS-FACTORIAL HepG2 Assay for human Bone Morphogenetic Protein (BMP) Response Element (BRE) (AID 2282933); conditions: HepG2 BMP response element reporter, Attagene transcription factor profiling; actives raise or lower the signal
How it was run: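 Endogenous transcription factor activity read in transiently transfected HepG2 cells after 24 h chemical exposure. Bidirectional curve fitting against DMSO; readout is reporter transcript level by RT-PCR with capillary electrophoresis of labelled products.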

[3] = ATG_GLI_CIS: Attagene CIS-FACTORIAL HepG2 Assay for human Zinc Finger Protein GLI1 (AID 2282945); conditions: HepG2, Attagene cis-factorial reporter mRNA, GLI element; actives raise or lower the signal
How it was run: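 Transiently transfected HepG2 cells report endogenous transcription factor activity via cis-element-driven reporter units. After 24 h compound exposure, reporter mRNA was measured by RT-PCR with capillary electrophoresis; bidirectional fitting against DMSO baseline.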

[4] = ATG_RORE_CIS: Attagene CIS-FACTORIAL HepG2 Assay for human RAR-related Orphan Receptor Element (RORE) (AID 2282959); conditions: HepG2 Attagene cis-factorial RORE reporter, mRNA; actives raise or lower the signal
How it was run: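 HepG2 cells transiently transfected with multiple cis-element reporter transcription units, exposed to chemical for 24 h. Reporter mRNA quantified by RT-PCR, 6-FAM primer-extension labeling, HpaI digestion and capillary electrophoresis; bidirectional fit versus DMSO baseline.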

[5] = ATG_TAL_CIS: Attagene CIS-FACTORIAL HepG2 Assay for human TAL Basal Promoter (AID 2282966); conditions: HepG2 Attagene cis-factorial TAL promoter reporter; actives raise or lower the signal;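 note: background control endpoint measuring basal TAL promoter reporter mRNA not a specific factor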
How it was run: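 RT-PCR plus capillary electrophoresis quantifies reporter mRNA induction in transiently transfected HepG2 cells after 24 h chemical treatment. DMSO serves as negative control and baseline for bidirectional fitting.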

[6] = ATG_TGFb_CIS: Attagene CIS-FACTORIAL HepG2 Assay for human Transforming Growth Factor (TGF) (AID 2282967); conditions: HepG2 Attagene CIS TGFb reporter, mRNA transcription; actives raise or lower the signal
How it was run: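 Endogenous TGFB1-linked transcription factor activity read as reporter mRNA via RT-PCR and capillary electrophoresis, 24 h after dosing transiently transfected HepG2 cells. Gain or loss of signal fitted relative to DMSO.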

[7] = ATG_VDRE_CIS: Attagene CIS-FACTORIAL HepG2 Assay for human Vitamin D Receptor Element (VDRE) (AID 2282968); conditions: HepG2 VDRE cis-reporter transcription, actives raise or lower the signal
How it was run: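 Cell-based multiplexed reporter format in human liver HepG2 cells, 24 h post-dose. Fluorescence from capillary electrophoresis of reporter cDNA gives the signal, with DMSO as negative control and baseline.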

[8] = molecular target: X-box-binding protein 1 (Homo sapiens) (UniProt P17861); assay: ATG_Xbp1_CIS: Attagene CIS-FACTORIAL HepG2 Assay for human X-box Binding Protein 1 (XBP1) (AID 2282972); conditions: HepG2 XBP1 cis-element reporter, Attagene multiplex; actives raise or lower the signal
Sequence of X-box-binding protein 1 (Homo sapiens) (P17861 whole entry, looked up): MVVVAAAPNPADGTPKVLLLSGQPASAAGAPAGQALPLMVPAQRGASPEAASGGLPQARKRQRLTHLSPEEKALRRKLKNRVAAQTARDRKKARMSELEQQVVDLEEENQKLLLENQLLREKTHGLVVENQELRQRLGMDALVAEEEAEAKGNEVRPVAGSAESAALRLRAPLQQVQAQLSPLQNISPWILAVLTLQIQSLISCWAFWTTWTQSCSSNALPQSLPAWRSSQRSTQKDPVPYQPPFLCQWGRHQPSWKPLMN
How it was run: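 After a 24-hour chemical exposure of HepG2 cells carrying cis-regulated reporters, reporter mRNA levels are assessed. Quantification uses RT-PCR, 6-FAM labelling and capillary electrophoresis. Gain- or loss-of-signal is fitted against DMSO.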

[9] = ATG_M_32_TRANS: Attagene TRANS-FACTORIAL HepG2 Assay for M32 Transcription Factor (Internal Marker) (AID 2282984; active = hit-call score of the fitted dose curve at least 0.9, where 1 is the maximum;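 note: transcript level of a background control reporter unit measured by RT-PCR and capillary electrophoresis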); conditions: HepG2 Attagene TRANS M32 internal marker reporter
How it was run: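 Capillary electrophoresis of 6-FAM-labelled reporter fragments gives the signal; data fitted for gain over DMSO negative control. Source: HepG2 cells bearing transient multiple reporter transcription units, 24 h exposure.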

[10] = ATG_NFI_CIS: Attagene CIS-FACTORIAL HepG2 Assay for human Nuclear Factor I (NFI) (AID 2282989); conditions: HepG2 cis-regulatory reporter, NFI response element transcription; actives raise or lower the signal
How it was run: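 Reporter transcripts were measured by RT-PCR with fluorescent primer extension and capillary electrophoresis 24 h post-treatment. HepG2 cells carried transiently transfected cis-regulated reporter constructs reporting endogenous factor activity; gain or loss fitted against DMSO baseline.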

[11] = molecular target: Myc proto-oncogene protein (Homo sapiens) (UniProt P01106); assay: ATG_Myc_CIS: Attagene CIS-FACTORIAL HepG2 Assay for human Myelocytomatosis (Myc) Proto-Oncogene Transcription Factor (AID 2282990); conditions: HepG2, Attagene cis-reporter transcription factor activity; actives raise or lower the signal
Sequence of Myc proto-oncogene protein (Homo sapiens) (P01106 whole entry, looked up, the tested form may be a part): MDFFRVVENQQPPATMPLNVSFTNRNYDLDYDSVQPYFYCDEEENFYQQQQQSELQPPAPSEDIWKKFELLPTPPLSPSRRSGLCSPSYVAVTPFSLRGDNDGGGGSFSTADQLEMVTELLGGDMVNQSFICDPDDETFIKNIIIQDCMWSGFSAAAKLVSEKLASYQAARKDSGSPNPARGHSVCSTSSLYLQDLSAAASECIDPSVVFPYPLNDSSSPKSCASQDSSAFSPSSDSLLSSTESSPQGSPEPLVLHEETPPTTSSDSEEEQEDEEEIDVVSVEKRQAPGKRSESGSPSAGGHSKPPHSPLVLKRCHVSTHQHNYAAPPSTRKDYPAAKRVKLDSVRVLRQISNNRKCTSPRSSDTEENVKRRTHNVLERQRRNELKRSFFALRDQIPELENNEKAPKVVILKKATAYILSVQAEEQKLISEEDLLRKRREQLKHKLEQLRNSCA
How it was run: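 Read-out: fluorescent reporter mRNA fragments resolved by capillary electrophoresis after RT-PCR. Human HepG2 liver cells carried transfected cis-element reporter units and were dosed for 24 h. Gain or loss of signal fitted relative to DMSO baseline.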

[12] = ATG_NF_kB_CIS: Attagene CIS-FACTORIAL HepG2 Assay for human Nuclear Factor Kappa B (NF-kB) (AID 2282991); conditions: HepG2 Attagene cis-factorial NF-kB reporter mRNA; actives raise or lower the signal
How it was run: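 HepG2 cells transiently transfected with multiplexed cis-element reporter units measuring endogenous transcription factor activity; reporter mRNA read 24 h after dosing by RT-PCR, fluorescent labelling, HpaI digestion and capillary electrophoresis. Bidirectional fit against DMSO baseline.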

[13] = ATG_NRF2_ARE_CIS: Attagene CIS-FACTORIAL HepG2 Assay for human Nuclear Factor Erythroid 2 Related Factor 2 (NFR2) response to Antioxidant Response Elements (ARE) (AID 2282992); conditions: HepG2 Attagene ARE/NRF2 reporter, transcription factor activity; actives raise or lower the signal;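 for AC50: reporter mRNA level measured by RT-PCR and capillary electrophoresis fluorescence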
How it was run: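 Cis-factorial assay: transfected HepG2 reporter library, 24 h dosing, mRNA readout via RT-PCR/CE; DMSO-referenced bidirectional analysis.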

[14] = ATG_Oct_MLP_CIS: Attagene CIS-FACTORIAL HepG2 Assay for human Octamer-Binding Transcription Factor (Oct) (AID 2282993); conditions: HepG2 Attagene cis-factorial Oct reporter, mRNA; actives raise or lower the signal
How it was run: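 Readout is reporter transcript level from RT-PCR with fluorescent primer extension and capillary electrophoresis, fitted in both directions against DMSO. Transfected HepG2 reporter units report endogenous factor activity after 24 h dosing.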

[15] = molecular target: Cellular tumor antigen p53 (Homo sapiens) (UniProt P04637); assay: ATG_p53_CIS: Attagene CIS-FACTORIAL HepG2 Assay for human p53 Transcription Factor (AID 2282994); conditions: HepG2 p53 cis-element reporter, Attagene mRNA; actives raise or lower the signal
Sequence of Cellular tumor antigen p53 (Homo sapiens) (P04637 whole entry, looked up): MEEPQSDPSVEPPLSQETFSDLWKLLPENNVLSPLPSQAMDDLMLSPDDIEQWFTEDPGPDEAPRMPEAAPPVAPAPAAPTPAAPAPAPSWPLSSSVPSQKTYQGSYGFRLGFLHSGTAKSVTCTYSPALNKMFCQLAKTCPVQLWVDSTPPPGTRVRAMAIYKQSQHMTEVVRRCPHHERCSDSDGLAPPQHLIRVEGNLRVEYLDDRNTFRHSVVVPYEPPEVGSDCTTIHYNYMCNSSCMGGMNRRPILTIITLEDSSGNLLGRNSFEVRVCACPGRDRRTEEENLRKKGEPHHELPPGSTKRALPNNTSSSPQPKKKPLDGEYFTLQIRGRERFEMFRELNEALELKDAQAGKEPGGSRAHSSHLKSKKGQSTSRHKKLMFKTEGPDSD
How it was run: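 Using HepG2 hepatoma cells carrying cis-acting multiplexed reporters, mRNA induction is detected after a 24 h exposure. Gain- and loss-of-signal responses are fitted relative to DMSO-treated cells.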

[16] = molecular target: Peroxisome proliferator-activated receptor gamma (Homo sapiens) (UniProt P37231); assay: ATG_PPARg_TRANS: Attagene TRANS-FACTORIAL HepG2 Assay for human Peroxisome Proliferator-activated Receptor-gamma (PPARg) (AID 2283007; active = hit-call score of the fitted dose curve at least 0.9, where 1 is the maximum)
Sequence of Peroxisome proliferator-activated receptor gamma (Homo sapiens) (P37231 whole entry, looked up, the tested form may be a part): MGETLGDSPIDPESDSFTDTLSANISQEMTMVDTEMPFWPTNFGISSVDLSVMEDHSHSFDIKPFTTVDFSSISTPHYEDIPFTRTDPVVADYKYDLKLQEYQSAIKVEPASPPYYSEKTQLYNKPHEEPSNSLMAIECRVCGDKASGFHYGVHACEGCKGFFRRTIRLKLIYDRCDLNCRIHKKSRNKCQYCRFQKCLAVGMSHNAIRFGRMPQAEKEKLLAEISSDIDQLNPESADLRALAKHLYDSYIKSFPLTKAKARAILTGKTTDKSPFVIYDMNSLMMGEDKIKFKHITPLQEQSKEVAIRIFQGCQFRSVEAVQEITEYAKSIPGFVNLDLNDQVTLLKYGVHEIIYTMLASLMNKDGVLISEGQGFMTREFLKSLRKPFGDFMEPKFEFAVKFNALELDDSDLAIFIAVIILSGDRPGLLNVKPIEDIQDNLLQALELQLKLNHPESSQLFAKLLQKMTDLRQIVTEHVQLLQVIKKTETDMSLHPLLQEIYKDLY
How it was run: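 HepG2 cells transiently transfected with multiplexed GAL4-UAS reporter units and exogenous chimeric NR-Gal4 proteins; reporter mRNA quantified after 24 h compound exposure by RT-PCR, fluorescent labelling, HpaI digestion and capillary electrophoresis; gain-of-signal fitted versus DMSO baseline.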

[17] = molecular target: Nuclear receptor subfamily 1 group I member 2 (Homo sapiens) (UniProt O75469); assay: ATG_PXR_TRANS: Attagene TRANS-FACTORIAL HepG2 Assay for human Pregnane X Receptor (PXR) (AID 2283008; active = hit-call score of the fitted dose curve at least 0.9, where 1 is the maximum)
Sequence of Nuclear receptor subfamily 1 group I member 2 (Homo sapiens) (O75469 whole entry, looked up, the tested form may be a part): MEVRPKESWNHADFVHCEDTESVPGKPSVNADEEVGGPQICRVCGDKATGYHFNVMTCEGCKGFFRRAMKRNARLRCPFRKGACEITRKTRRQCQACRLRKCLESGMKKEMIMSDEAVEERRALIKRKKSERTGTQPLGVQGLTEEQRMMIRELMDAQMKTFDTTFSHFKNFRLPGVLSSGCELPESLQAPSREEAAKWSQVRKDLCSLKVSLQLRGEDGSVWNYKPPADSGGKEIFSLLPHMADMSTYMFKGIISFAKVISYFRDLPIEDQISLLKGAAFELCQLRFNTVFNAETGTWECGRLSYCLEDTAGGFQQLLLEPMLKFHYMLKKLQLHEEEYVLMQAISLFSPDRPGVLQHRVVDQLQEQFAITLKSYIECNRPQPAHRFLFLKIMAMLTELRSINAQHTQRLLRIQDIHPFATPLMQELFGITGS
How it was run: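 Fluorescence intensity of FAM-labelled, HpaI-digested reporter amplicons, separated by capillary electrophoresis, quantifies induction. HepG2 cells with PXR-Gal4 trans-reporter system were exposed 24 h; DMSO defines baseline.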

[18] = molecular target: Paired box protein Pax-6 (Homo sapiens) (UniProt P26367); assay: ATG_Pax6_CIS: Attagene CIS-FACTORIAL HepG2 Assay for human Paired Box 6 (PAX6) (AID 2282956); conditions: HepG2 CIS-FACTORIAL PAX6 reporter transcription, RNA readout; actives raise or lower the signal
Sequence of Paired box protein Pax-6 (Homo sapiens) (P26367 whole entry, looked up): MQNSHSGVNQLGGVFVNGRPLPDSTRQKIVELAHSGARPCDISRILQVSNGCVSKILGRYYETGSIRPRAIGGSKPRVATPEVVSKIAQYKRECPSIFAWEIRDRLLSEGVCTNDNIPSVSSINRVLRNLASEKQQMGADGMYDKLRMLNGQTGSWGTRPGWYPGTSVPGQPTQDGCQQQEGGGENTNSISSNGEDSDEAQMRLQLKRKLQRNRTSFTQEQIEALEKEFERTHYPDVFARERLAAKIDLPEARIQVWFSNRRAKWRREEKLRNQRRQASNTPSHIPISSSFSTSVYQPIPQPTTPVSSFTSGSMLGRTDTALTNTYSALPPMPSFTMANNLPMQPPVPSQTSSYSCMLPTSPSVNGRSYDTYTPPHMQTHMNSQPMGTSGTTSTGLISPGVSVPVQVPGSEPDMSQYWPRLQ
How it was run: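 After twenty-four hours of chemical exposure, transfected HepG2 cells are harvested for RNA. Cis-promoter reporter transcripts are amplified, fluorescently labelled and sized by capillary electrophoresis, with gain and loss of signal scored against DMSO.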

[19] = ATG_XTT_Cytotoxicity: Cytotoxicity Assessment in the Attagene TRANS-FACTORIAL HepG2 Assay (AID 2283584; active = hit-call score of the fitted dose curve at least 0.9, where 1 is the maximum)
How it was run: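 Viability endpoint from XTT after 24 h chemical exposure of reporter-transfected human HepG2 liver cells; signal loss fitted relative to DMSO negative control.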

Measured: AC50

Nc1ccc(Cl)c(Cl)c1
not listed: [18] | [19]
inactive: all other assays above

C#CC1(O)CCCCC1
not listed: [3] | [7] | [16] | [17]
inactive: all other assays above

N#CCNCC#N
not listed: [17]
inactive: all other assays above

C[C@]12CC[C@H]3[C@@H](CC[C@@]45O[C@@H]4C(O)=C(C#N)C[C@]35C)[C@@H]1CC[C@@H]2O
active: [18] 44.2 µM | [7] 33.9 µM | [8] 60 µM | [12] 18.6 µM | [13] 58.9 µM | [14] 63.3 µM | [17] 27.4 µM
inactive: all other assays above

S=c1[nH]c2ccccc2[nH]1
not listed: [7] | [9] | [12]
inactive: all other assays above

Cc1ccc(OP(=O)(Oc2ccc(C)cc2)Oc2ccc(C)cc2)cc1 (tested in a mixture with another compound)
active: [7] 2.35 µM | [16] 1.85 µM | [17] 0.596 µM
not listed: [4] | [9] | [12]
inactive: all other assays above

C=Cc1cccc(CCl)c1
active: [8] 38.5 µM | [13] 22.4 µM | [14] 46.2 µM
not listed: [7] | [16] | [17]
inactive: all other assays above
